Compounds with a hit are over-represented: about 4.3% of the library has one in this group of screens.
Wnt bcat act: Wnt/beta-catenin pathway activators, primary screen, cell-based, plate reader, single point. Wnt/beta-catenin reporter cell assay, activator. activation, % at 9.35 µM. 300,000 tested, 1.2% active. AID 743398, 2014; in the data active means activation above about 30%, passing the limit was not always enough; inconclusive means no clear call, values can overlap the other calls;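 further: 0% = neutral control wells and 100% = positive control wells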
HSF-1 act: HSF-1 activators, primary screen, NIH3T3-HGL cells, MG132 stress, luminescence, single point; NIH3T3-HGL HSF-1 luciferase reporter, 8 h; 100% = twice DMSO control signal; 300,000 tested, 1.7% active; activation, % at 9 µM;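 active means mean replicate activation of at least 50% with a set share of replicates each reaching 50%; inconclusive means only one of those two conditions met; inactive means mean below 50% and too few replicates reaching it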;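 further: 0% = median of the neutral control wells and 100% = twice that signal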
SMARCA2 activ: SMARCA2 (BRM) function activators, primary screen, cell-based, luminescence, high throughput; activation, % at 9.1 µM; MG213 cells, MMTV-luciferase reporter, dexamethasone, overnight; 370,000 tested, 1% active; AID 652017, 2013; in the data active means activation above about 7.8%;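 further: 0% = vehicle wells and 100% = reference activator wells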
MITF act: activators of MITF-driven TRPM1 promoter reporter, primary screen, cell-based, SK-MEL-5, luciferase, single point; SK-MEL-5 TRPM1-promoter luciferase, 24 h; % of positive control, neutral wells = 0; activation, % at 12.5 µM; 300,000 tested, 0.75% active; AID 588334, 2011;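 active means mean activation of at least 80% with every replicate also reaching 80%; inconclusive means mean reaches 80% but some replicate falls short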;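 further: 0% = neutral control wells and 100% = parthenolide positive control wells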
esBAF inh: Bmi1 luciferase reporter increase in mESCs, primary screen, esBAF inhibitor project, mouse ES cells, Bmi1 luciferase knock-in, single point. 24 h; 100% = twice the neutral-well signal. AID 602393, 2012. reporter increase, % at 12.5 µM. 350,000 tested, 2% active; in the data active means activation above about 40%; inconclusive means no clear call, values can overlap the other calls;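 further: 0% = median of the plate's neutral control wells and 100% = double that signal; a rise in the Bmi1 reporter signal indicates esBAF inhibition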
HSF1 inh: HSF1 inhibitors in luciferase reporter cells, primary screen, cell-based, NIH3T3, luminescence; NIH3T3-HGL HSE-luciferase, MG132-induced, luminescence 8 h; stronger effect = lower value; activity change, negative = inhibition, % at 7.5 µM (by protocol); 300,000 tested, 0.77% active; AID 2098, 2009;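 active means more than half of replicate wells show activity change below -50%, luminescence cut by over half; inconclusive means some wells, but at most half, below -50%; inactive means no replicate well below -50%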;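 further: luciferase reports HSF-1 transcriptional activity via heat shock element; 0% = median of DMSO wells and -100% = zero luminescence signal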
Starred values were filed as active, the others as inactive; ? = inconclusive; . = no result given.

SMILES | Wnt bcat act | HSF-1 act | SMARCA2 activ | MITF act | esBAF inh | HSF1 inh
O=C1CNC(=S)N1c1nc(-c2ccccc2)cs1 | 50* | 52* | 1 | 88* | . | 26
CC(C)(C)C(=O)NCC12C=CC(O1)C1C(=O)N(c3ccccc3)C(=O)C12 (stereo not given) | -1 | 203* | -1 | -3 | -5 | 184
C[C@H]1CN([C@@H](C)CO)C(=O)c2cccc(NC(=O)c3ccc(-c4nccs4)cc3)c2O[C@@H]1CN(C)S(=O)(=O)c1ccc(Cl)cc1 | . | . | . | . | 5 | .
C[C@H]1CN([C@@H](C)CO)S(=O)(=O)c2ccc(-c3ccccc3)cc2O[C@H]1CN(C)Cc1ccccn1 | . | . | . | . | -6 | .
Cc1ccc(NC(=O)c2nc3nccc(C)n3n2)cc1S(=O)(=O)N1CCCCC1 | -1 | . | -1 | 40 | 45* | .
COCC(=O)Nc1ccc2c(c1)C(=O)N(C)C[C@H](OC)[C@H](C)CN(Cc1cc(F)ccc1F)[C@@H](C)CO2 | . | . | . | . | -2 | .
CC(C)OC(=O)c1cc2ccccc2[nH]1 | 9 | 27 | 1 | 49 | 66* | 4
CN=c1scc(-c2cccs2)n1/N=C/c1ccc(O)c(O)c1O | 3 | -51 | -1 | -1 | . | ?
CCC(=O)Nc1ccc2c(c1)C(=O)N(C)C[C@@H](OC)[C@@H](C)CN(CCc1ccccc1)[C@H](C)CO2 | . | . | . | . | -5 | .
Cc1cn2c(nc(=O)c3cccnc32)s1 | -5 | -78 | -1 | -5 | . | -75*
COc1cccc(C=NN2CCCCCC2)c1OC | -3 | . | 4 | 54 | 45* | .
COc1ccc(C(O)c2nc(-c3ccc(N(C)C)cc3)cs2)cc1 (stereo not given) | 7 | . | -1 | . | ? | .
COc1ccc(NC(=O)c2cc3ccccc3cc2O)cc1 | 35* | 17 | -1 | 79 | ? | -2
CC=Cc1ccc2n(c1=O)C[C@@H]1[C@@H](CO)[C@H](C(=O)NCCc3ccncc3)[C@H]2N1CCC(F)(F)F (mixture of isomers) | . | . | . | . | -2 | .
Cc1ccc2nc(-c3ccccc3)c(Cc3cccc(Cl)c3)n2c1 | 41* | . | 2 | . | ? | .
N#CCc1ccc(NC(=O)c2ccc(CN3CCc4ccccc4C3)cc2)cc1 | -1 | 1 | -3 | -6 | 17 | -5
Cc1noc(C)c1NC(=O)N(C)C[C@@H]1OCCCC[C@H](C)Oc2ccc(NS(=O)(=O)c3ccccc3)cc2C(=O)N([C@@H](C)CO)C[C@@H]1C | . | . | . | . | -3 | .
CCOc1ccc(NC(=O)c2ccco2)c([N+](=O)[O-])c1 | -1 | 54* | 5 | 43 | . | 24
CN1CCN(C(=O)c2ccc(Cn3cc(Cl)cn3)o2)CC1 | 0 | 64* | 7.9* | -11 | -9 | 15
CC(=O)c1c(C)[nH]c(C(=O)Nc2ccc(Cl)cc2F)c1C | 20 | 42 | 1 | 75 | 28 | 28
CCN(CC)C(=S)SCC(=O)c1ccc(F)cc1 | ? | 66* | 4 | 76 | 48* | 43
Cn1cc(Cl)c(C(=O)OCC(=O)Nc2nc(-c3ccc(Br)cc3)cs2)n1 | 26 | -5 | 8 | 75 | 61* | -12
CCC(=O)N1CCN(c2nc3ccc(Br)cc3s2)CC1 | 20 | 11 | 0 | 71 | 75* | 13
CN1C2=CC=CC=CC2=[N+](C)C12C([N+](=O)[O-])=CC(=[N+]([O-])[O-])C=C2[N+](=O)[O-] (stereo not given) | 106* | 2 | 1 | . | -6 | 0
CC(C)(C)[S@](=O)N1Cc2cc(C(=O)N3CCCCC3)nc(-c3cccc(-c4ccc(F)cc4)c3)c2[C@@H]1CCO | . | . | . | . | -1 | .
SMILES | Wnt bcat act | HSF-1 act | SMARCA2 activ | MITF act | esBAF inh | HSF1 inh
CCOC(=O)c1ccc(Nc2nc(C)cc(C)n2)cc1 | 18 | -2 | -3 | 46 | 39 | 12
CCC(=O)N(C)C[C@@H]1Oc2cc(-c3ccc(OC)cc3)ccc2S(=O)(=O)N([C@H](C)CO)C[C@H]1C | . | . | . | . | -4 | .
CN1[C@@H]2c3ccc(-c4ccc(F)cc4)c(=O)n3C[C@H]1[C@H](CO)[C@H]2C(=O)N1CCCCC1 | . | . | . | . | -5 | .
COc1cc(O)c2c(=O)cc(-c3ccccc3)oc2c1 | 23 | 25 | 0 | 95* | 50* | 17
C[C@@H]1CCCCO[C@@H](CN(C)C(=O)Nc2ccc(C(F)(F)F)cc2)[C@H](C)CN([C@@H](C)CO)C(=O)c2cc(NS(=O)(=O)c3cn(C)cn3)ccc2O1 | . | . | . | . | -4 | .
CC1CC(C)CN(C(=O)CCS(=O)(=O)c2ccc3c(c2)NC(=O)CS3)C1 (stereo not given) | -2 | 85* | -3 | 3 | -12 | 31
C[C@H]1CN([C@@H](C)CO)C(=O)Cc2cc(NS(C)(=O)=O)ccc2O[C@H]1CN(C)C(=O)NC1CCCCC1 | . | . | . | . | 1 | .
Cc1nc(C(C)NC(=O)CCc2nnc(CCCc3ccccc3)o2)c(C)s1 (stereo not given) | 64* | 39 | 5 | 100* | 70* | 19
Nc1ncccc1OCc1ccc(Cl)c(Cl)c1 | 47* | 38 | 2 | . | . | 22
O=C(C[C@@H]1C=C[C@H](NC(=O)Nc2ccccc2F)[C@H](CO)O1)NCc1ccc(-c2ccccc2)cc1 | . | . | . | . | -10 | .
CCCN1C[C@@H](C)[C@@H](OC)CN(C)C(=O)c2ccc(NC(=O)C3CCOCC3)cc2OC[C@@H]1C | . | . | . | . | -2 | .
C[C@@H]1CN([C@@H](C)CO)S(=O)(=O)c2ccc(-c3ccc(F)cc3)cc2O[C@@H]1CN(C)S(C)(=O)=O | . | . | . | . | -1 | .
O=C(COC(=O)c1ccc(O)cc1)c1ccc2c(c1)OCCO2 | 38* | . | 3 | 79 | 38 | .
COc1ccc(/C=N\Nc2ccc([N+](=O)[O-])cc2)c(C(=O)O)c1OC | 1 | -25 | 1 | 8 | -4 | -12
Cc1cccc(N/C=C/C(=O)c2ccc(Cl)cc2)c1 | 49* | 29 | 5 | 72 | 41 | 12
C[C@@H]1CN([C@H](C)CO)C(=O)c2cc(NC(=O)NC3CCCCC3)ccc2O[C@@H](C)CCCCO[C@@H]1CN(C)C(=O)c1ccccc1 | . | . | . | . | 1 | .
Cc1ccc(S(=O)(=O)c2c(N)n(CCC(C)C)c3nc4ccccc4nc23)cc1 | . | 109* | -5 | 5 | 3 | 53
CC(=O)Nc1ccc(CNc2nc(NC(C)C)nc3cc(-c4ccccc4)sc23)cc1 | -3 | . | -10 | . | 21 | .
CCCCn1c(/C=N/Nc2nc3ccccc3[nH]2)nc2ccccc21 | 15 | -4 | -3 | -2 | . | 1
C[C@@H]1CN([C@@H](C)CO)C(=O)c2cccc(NC(=O)c3ccc(-c4nccs4)cc3)c2O[C@H]1CN(C)C | . | . | . | . | 2 | .
COc1cccc(-c2cnc3c(c2)C(=O)N([C@@H](C)CO)C[C@H](C)[C@@H](CN(C)Cc2ccc(C(=O)O)cc2)O3)c1 | . | . | . | . | -9 | .
COc1cccc(-c2cn(CC[C@@H]3CC[C@H](NC(C)=O)[C@@H](CO)O3)nn2)c1 | . | . | . | . | 0 | .
Cc1ccnc(Nc2nc(-c3ccc(Cl)cc3)cs2)c1 | 6 | -18 | 1 | 13 | 67* | -10
CCCCNC(=O)C1CCCN1C(=O)Nc1cccc(OC)c1 (stereo not given) | -7 | -61 | -2 | . | 9 | -52*
C[C@H](CO)N1C[C@H](C)[C@H](CN(C)S(=O)(=O)c2ccc(Cl)cc2)Oc2c(NC(=O)Nc3ccc(C(F)(F)F)cc3)cccc2C1=O | . | . | . | . | -3 | .
